Most compounds without a hit are left out; they make up all but 19% or so of the library.
DT40 TDP1 no CPT – qHTS for Inhibitors of human tyrosyl-DNA phosphodiesterase 1 (TDP1): qHTS in cells in absence of CPT; hit rate 15% among 420,000; Potency, µM (top dose mostly 46.2 µM), hits mostly inhibitors; DT40 Tdp1-/- hTDP1 cells, no CPT, ATP luminescence, 48 h; also: nearly all actives have a fitted effect of over 55% in size
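Growth of hTDP1-complemented DT40 Tdp1-knockout cells is measured by ATP luminescence after at least 48 hr compound exposure at 37 °C, with DMSO substituting for the 20 nM CPT used in the parallel screen.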
HT1080-NT tox – kills 2HG-producing HT-1080-NT fibrosarcoma cells; HT-1080-NT fibrosarcoma viability, CellTiter-Glo ATP luminescence, 48 h; Potency, µM (highest dose often 46.1 µM), hits mostly cytotoxic; hit rate 1.6% among 360,000;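 also: NT is the 2HG producing partner of a matched IDH1 knockdown line; nearly all actives have a fitted effect of over 55% in size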
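HT-1080-NT; 750 cells/well; 5% FBS RPMI; 48 h compound, 37 degrees C; CellTiter-Glo luminescence; curve fitting and curve-class assignment.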
IL-1B inflam inh – inhibitors of inflammasome signaling (IL-1 beta secretion); THP-1 LPS/ATP IL-1B secretion, AlphaLISA, 16 h; hits give low values; activity change, % at 57.5 µM; hit rate 4.7% among 360,000; AID 743279; in the data active = activity change below about -50%; inconclusive = mostly about -30% to -49%
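THP-1 cells pretreated 1 hr with compounds (up to 57.5 uM final), then stimulated with LPS (250 ng/mL final) plus ATP (1.25 mM final); secreted IL-1B measured by AlphaLISA after 16 hr, decreased signal indicating inhibition.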
uPA surface inh – blocks generation of uPA at the cell surface. Potency, µM (doses to about 38.3 µM), actives largely listed as inhibitors. hit rate 0.31% among 330,000. cell surface uPA generation assay, qHTS. AID 540303; active = well fitted inhibition curve with a large enough effect; inconclusive = small, poorly fitted or top-dose-only effect; inactive = no such curve, though single readings can be large or run the other way; tested in mouse RAW 264.7 cells; also: nearly all actives have a fitted effect of over 55% in size
DT40 TDP1 CPT – growth inhibition of DT40 Tdp1-/-;hTDP1 cells with camptothecin (screen for TDP1 inhibitors); AID 686979; chicken DT40 Tdp1-/-;hTDP1 cells + 20 nM CPT, ATP luminescence, 48 h; Potency, µM (titrated, usually from 46.2 µM), usual class: inhibitors; hit rate 12% among 420,000; also: nearly all actives have a fitted effect of over 55% in size
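Chicken DT40 Tdp1-/- cells stably complemented with human TDP1 were seeded at 400 cells/well in medium containing 20 nM camptothecin, exposed to pin-transferred compounds, and grown at 37 °C for at least 48 hr. Viability was read as ATP luminescence.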
HT1080 IDH1KD tx – kills HT-1080 cells with IDH1 knockdown; HT-1080 IDH1 knockdown viability, ATP luminescence, 48 h; Potency, µM (titrated, usually from 46.1 µM), hits mostly cytotoxic; hit rate 2% among 360,000; AID 686971
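% activity derives from luminescence (CellTiter-Glo), normalised to DMSO and no-cell wells. HT-1080-IDH1KD cells, 750/well, had 48 h compound exposure at 37 °C.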
A number is an active result; [ ] = another dose, or the depositor's remark. Unless noted, calls follow the shape of the dose curve; as a rule, active = well fitted curve in the direction sought with a large enough effect; inconclusive = small, poorly fitted or top-dose-only effect, or another doubt; inactive = no such curve, though single readings can be large; an effect the other way counts as inactive or inconclusive.

Results for N#CC1c2ccccc2C=CN1C(=O)c1ccc(N(CCCl)CCCl)cc1 (stereo not given) ?
DT40 TDP1 no CPT: 18.4µM; HT1080-NT tox: inactive; IL-1B inflam inh: inconclusive; DT40 TDP1 CPT: 23.1µM; HT1080 IDH1KD tx: inactive

What do the screens show for `Cc1cc(OCC(=O)N[C@H](C(=O)O)c2ccccc2)c2c3c(c(=O)oc2c1)CCC3`?
DT40 TDP1 no CPT: inactive; HT1080-NT tox: inactive; IL-1B inflam inh: inactive; uPA surface inh: inactive; DT40 TDP1 CPT: inactive; HT1080 IDH1KD tx: inactive

How did COC(=O)C1=C(c2ccc(OC)c(OC)c2)C[C@@H]2CC[C@H]1N2C(=O)N1CCCCC1 do in these assays?
DT40 TDP1 no CPT: 9.2µM; HT1080-NT tox: inactive; IL-1B inflam inh: inactive; uPA surface inh: inactive; DT40 TDP1 CPT: 8.2µM; HT1080 IDH1KD tx: inactive

Results for Cc1c(C(=O)Nc2ccccc2)c2cc(O)ccc2n1Cc1ccccc1 ?
DT40 TDP1 no CPT: inconclusive; HT1080-NT tox: inconclusive; IL-1B inflam inh: inactive; uPA surface inh: inactive; DT40 TDP1 CPT: inconclusive; HT1080 IDH1KD tx: inconclusive

How did C=C1C(=O)O[C@@H]2C[C@@H](C)[C@@H]3C=CC(=O)[C@@]3(C)[C@@H](OC(=O)CC(=O)O[C@H]3[C@@H]4C(=C)C(=O)O[C@@H]4C[C@@H](C)[C@@H]4C=CC(=O)[C@]43C)[C@H]12 do in these assays?
DT40 TDP1 no CPT: 0.073µM; HT1080-NT tox: inconclusive; IL-1B inflam inh: inactive; uPA surface inh: inactive; DT40 TDP1 CPT: 0.058µM; HT1080 IDH1KD tx: 0.23µM

What do the screens show for `CCOP(=O)(c1ccccc1)c1nc(-c2ccc(F)cc2)oc1N1CCCCC1` (stereo not given)?
DT40 TDP1 no CPT: 21µM; HT1080-NT tox: inconclusive; IL-1B inflam inh: inconclusive; uPA surface inh: inactive; DT40 TDP1 CPT: 13µM; HT1080 IDH1KD tx: inconclusive

Results for Cc1occc1C(=O)Nc1cccc(-c2nc(CNC(=O)c3cccc(C#CC(C)(C)O)c3)c(C)o2)c1 ?
DT40 TDP1 no CPT: 21µM; DT40 TDP1 CPT: inactive[9.04 µM]

How did CC(=O)OC1CC[C@@]2(C)C(=CC(=O)C3C4CCC(OC(C)=O)[C@@]4(C)CCC32)C1 (stereo not given in full) do in these assays?
DT40 TDP1 no CPT: inconclusive; HT1080-NT tox: inactive; IL-1B inflam inh: inactive; uPA surface inh: inactive; DT40 TDP1 CPT: inactive; HT1080 IDH1KD tx: inactive

What do the screens show for `CN(C)c1ccc(/C=C(\Cl)c2nc3ccccc3s2)cc1`?
DT40 TDP1 no CPT: 21µM; HT1080-NT tox: inactive; IL-1B inflam inh: inactive; uPA surface inh: 10µM; DT40 TDP1 CPT: 16µM; HT1080 IDH1KD tx: inactive

How did O=[N+]([O-])c1nccn1CC(O)CN1CC1 (stereo not given) do in these assays?
DT40 TDP1 no CPT: 10µM; HT1080-NT tox: inactive; IL-1B inflam inh: inactive; DT40 TDP1 CPT: 12µM; HT1080 IDH1KD tx: inactive

How did O=c1c2ccccc2nc(CNCc2ccco2)n1-c1ccc(F)cc1 do in these assays?
DT40 TDP1 no CPT: inconclusive; HT1080-NT tox: inactive; IL-1B inflam inh: inactive; uPA surface inh: inactive; DT40 TDP1 CPT: inconclusive; HT1080 IDH1KD tx: inactive

How did CC12CCC3C(CCC4CC(=O)C(C(O)C(F)(F)F)CC43C)C1CCC2O (stereo not given) do in these assays?
DT40 TDP1 no CPT: inconclusive; HT1080-NT tox: inactive; IL-1B inflam inh: inactive; uPA surface inh: inactive; DT40 TDP1 CPT: inconclusive; HT1080 IDH1KD tx: inactive

How did COc1c2c(cc3c1OCO3)CC[N+](C)=C2 do in these assays?
DT40 TDP1 no CPT: inactive[9.04 µM]; HT1080-NT tox: inactive; IL-1B inflam inh: inactive; uPA surface inh: inactive; DT40 TDP1 CPT: inactive[9.04 µM]; HT1080 IDH1KD tx: inactive

How did Cc1ccc(O)c(C(CCN(C(C)C)C(C)C)c2ccccc2)c1 (stereo not given) do in these assays?
DT40 TDP1 no CPT: inactive; DT40 TDP1 CPT: inactive

What do the screens show for `CCC(C)N1CCN(C(=O)COc2ccc3ccccc3c2)CC1` (stereo not given)?
DT40 TDP1 no CPT: inconclusive; HT1080-NT tox: inactive; IL-1B inflam inh: inactive; uPA surface inh: inactive; DT40 TDP1 CPT: inconclusive; HT1080 IDH1KD tx: inactive

How did C=CCCC1(CC(C)C)C(=O)NC(=S)NC1=O do in these assays?
DT40 TDP1 no CPT: inactive; HT1080-NT tox: inactive; IL-1B inflam inh: inactive; uPA surface inh: inactive; DT40 TDP1 CPT: inactive; HT1080 IDH1KD tx: inactive

How did Cc1cccc(C)c1-n1nnnc1C(C1CC1)N1CCC(n2c(=O)[nH]c3ccccc32)CC1 (stereo not given) do in these assays?
DT40 TDP1 no CPT: inconclusive; HT1080-NT tox: inactive; IL-1B inflam inh: inactive; DT40 TDP1 CPT: inconclusive; HT1080 IDH1KD tx: inactive

Source: PubChem BioAssay (National Center for Advancing Translational Sciences (NCATS))
